Source: PubChem BioAssay (Tox21)
“And” between values parts separate entries of the source, which are not always exact repeats. Equal values may be shown once. Inconclusive results are not listed. Values without a mark were called inactive. The source made the active and inactive calls. Calls come from the whole dose curve; as a rule, active = well fitted inhibition curve with a large enough effect in the signal ratio in the repeat runs; inconclusive = weak or mixed curves, or effect the other way; inactive = flat fitted curve, though single readings scatter; the % refers to the signal ratio. Positions of bridges follow the written chain, without caps; N, C: chain ends. Non-standard residues stand in square brackets, D forms with d. Residues, ends and D or L forms follow the SMILES beside them. *: point of attachment. X2 = CC[C@H](C)CCCCC(=O)*; Dab = NCC[C@H](N)C(=O)O
% is set by controls: 0 for no effect and ±100 for the full control effect; potency is the fitted concentration of half-maximal effect.

Assay: qHTS assay for small molecule disruptors of the mitochondrial membrane potential (AID 720635)
Settings: HepG2 mitochondrial membrane potential, Mito-MPS dye ratio; series mostly up to 83.2 µM; ratio activity, negative = MMP loss: at the top concentration
In short: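 Mitochondrial membrane potential tracked with Mito-MPS dye, red aggregates (ex 540/em 590 nm) against green monomers (ex 490/em 535 nm). Compound treatment 1 hr at 37C, dye 30 min in HepG2.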
With `C[C@]12C=CC(=O)N[C@@H]1CC[C@@H]1[C@@H]2CC[C@]2(C)[C@@H](C(=O)Nc3cc(C(F)(F)F)ccc3C(F)(F)F)CC[C@@H]12` the Potency was 0.944 µM (active).
For `COc1ccc(C(=O)CCC(=O)O)c2ccccc12`, the “ratio activity, negative = MMP loss” value was 19.1%.
With `COc1ccc2cc([C@H](C)CO)ccc2c1` the “ratio activity, negative = MMP loss” value was 14.2%.
In the case of `Cn1c(=O)c2c(ncn2CCOC(=O)C(C)(C)Oc2ccc(Cl)cc2)n(C)c1=O`, the “ratio activity, negative = MMP loss” value is reported as -18.1%.
In the case of `CCCCCC(O)/C=C/C=O` (centres undefined), the “ratio activity, negative = MMP loss” value is reported as -3.52%.
With `CCC(C)[C@H]1O[C@]2(C=C[C@@H]1C)C[C@@H]1C[C@@H](C/C=C(\C)[C@@H](O[C@H]3C[C@H](OC)[C@@H](O[C@H]4C[C@H](OC)[C@H](NC(C)=O)[C@H](C)O4)[C@H](C)O3)[C@@H](C)/C=C/C=C3\CO[C@@H]4[C@H](O)C(C)=C[C@@H](C(=O)O1)[C@]34O)O2` (some centres undefined) the Potency was 3.76 µM (active) and 11.9 µM (active).
With `CC1(C)N=C(N)N=C(N)N1c1ccc(Cl)cc1` the “ratio activity, negative = MMP loss” value was -4.31%.
For `CN(C)C(=O)CCSC(SCCC(=O)O)c1cccc(/C=C/c2ccc3ccc(Cl)cc3n2)c1` (centres undefined), the Potency was 24.8 µM (active).
With `C[C@H](CCCC(C)(C)O)[C@H]1CC[C@H]2[C@@H]3CC=C4C[C@@H](O)CC[C@]4(C)[C@H]3CC[C@]12C` the “ratio activity, negative = MMP loss” value was -1.98%.
For `CNC(=O)c1c(I)c(C(=O)NCC(=O)Nc2c(I)c(C(=O)O)c(I)c(C(=O)NCCO)c2I)c(I)c(N(C)C(C)=O)c1I`, the “ratio activity, negative = MMP loss” value was -17.4%.
In the case of `C=C1CC[C@@H]2[C@](C)(CO)[C@H](O)CC[C@@]2(C)[C@@H]1C/C=C1/C(=O)OC[C@H]1O`, the “ratio activity, negative = MMP loss” value is reported as 6.14%.
For `C[C@H](CSC(=O)c1ccccc1)C(=O)N1C[C@@H](Sc2ccccc2)C[C@H]1C(=O)O`, the “ratio activity, negative = MMP loss” value was 5.61%.
With `C=C[C@]1(C)C[C@@H](OC(=O)CSCCN(CC)CC)[C@]2(C)[C@H](C)CC[C@]3(CCC(=O)[C@H]32)[C@@H](C)[C@@H]1O` the “ratio activity, negative = MMP loss” value was 7.28%.
For `O=C(O)C1=C(CSc2nnnn2CS(=O)(=O)O)CS[C@@H]2[C@H](NC(=O)[C@H](O)c3ccccc3)C(=O)N12`, the “ratio activity, negative = MMP loss” value was -14.6%.
For `COc1cc(/C=C/C(=O)N2CCN(CC(=O)N3CCCC3)CC2)cc(OC)c1OC`, the “ratio activity, negative = MMP loss” value was -23.4%.
In the case of `CCOC(=O)c1c[nH]c2cc(OCC(C)C)c(OCC(C)C)cc2c1=O`, the “ratio activity, negative = MMP loss” value is reported as -5.45%.
With `CCCCCCCCCCCCCCCCCCCCCCO` the “ratio activity, negative = MMP loss” value was 10.8%.
For `CC1=C(/C=C/C(C)=C/C=C/C(C)=C/C(=O)Oc2c(C)c(C)c3c(c2C)CC[C@@](C)(CCC[C@H](C)CCC[C@H](C)CCCC(C)C)O3)C(C)(C)CCC1`, the “ratio activity, negative = MMP loss” value was 9.36%.
In the case of `CC(C)CCCC(C)NC(C)C` (centres undefined), the “ratio activity, negative = MMP loss” value is reported as 10%.
In the case of `O=C(O)CCC/C=C\C[C@@H]1[C@@H](/C=C/[C@@H](O)COc2cccc(C(F)(F)F)c2)[C@H](O)C[C@@H]1O`, the “ratio activity, negative = MMP loss” value is reported as -13%.
With `O=C(O)COc1ccc(CCNS(=O)(=O)c2ccccc2)s1` the “ratio activity, negative = MMP loss” value was -23.4%.
With `CO[C@H]1C[C@@H]2CC[C@@H](C)[C@@](O)(O2)C(=O)C(=O)N2CCCC[C@H]2C(=O)O[C@H]([C@H](C)C[C@@H]2CC[C@@H](OC(=O)C(C)(CO)CO)[C@H](OC)C2)CC(=O)[C@H](C)/C=C(\C)[C@@H](O)[C@@H](OC)C(=O)[C@H](C)C[C@H](C)/C=C/C=C/C=C/1C` the “ratio activity, negative = MMP loss” value was -20.3%.
In the case of `CC[C@H](C)CCCCC(=O)N[C@@H](CCN)C(=O)N[C@H](C(=O)N[C@@H](CCN)C(=O)N[C@H]1CCNC(=O)[C@@H]([C@H](C)O)NC(=O)[C@H](CCN)NC(=O)[C@H](CCN)NC(=O)[C@H](CC(C)C)NC(=O)[C@@H](CC(C)C)NC(=O)[C@H](CCN)NC1=O)[C@@H](C)O` (X2-[Dab]T[Dab][Dab][Dab][dL]L[Dab][Dab][dT]; lactam 4-C), the “ratio activity, negative = MMP loss” value is reported as -24.3% [at 39.1 µM].
With `C#C[C@]1(O)CC[C@H]2[C@@H]3CCC4=CC(=O)CC[C@@H]4[C@H]3C(=C)C[C@@]21CC` the “ratio activity, negative = MMP loss” value was -11.6%.
For `C=C1CC[C@H](O)CC1=C/C=C1\CCC[C@]2(C)[C@@H]([C@H](C)CCCC(C)(C)O)CC[C@@H]12`, the Potency was 5.31 µM (active).
In the case of `CC(=O)Nc1c(I)c(C(=O)O)c(I)c(N(C)C(C)=O)c1I`, the “ratio activity, negative = MMP loss” value is reported as -9.53%.
With `CC1(C)S[C@@H]2[C@H](NC(=O)[C@H](N)c3ccccc3)C(=O)N2[C@H]1C(=O)OCOC(=O)[C@@H]1N2C(=O)C[C@H]2S(=O)(=O)C1(C)C` the “ratio activity, negative = MMP loss” value was 9%.
With `CNC(C)CCC=C(C)C` (centres undefined) the “ratio activity, negative = MMP loss” value was 14.1%.
With `Cc1c(Cl)cccc1Nc1ncccc1C(=O)O` the Potency was 13.3 µM (active).
With `CN(CCO)CC(O)Cn1cnc2c1c(=O)n(C)c(=O)n2C` (centres undefined) (tested in a mixture with another compound) the “ratio activity, negative = MMP loss” value was -2.7%.
In the case of `CC[C@H](C)CCCCC(=O)N[C@@H](CCN)C(=O)N[C@H](C(=O)N[C@@H](CCN)C(=O)N[C@H]1CCNC(=O)[C@H]([C@@H](C)O)NC(=O)[C@H](CCN)NC(=O)[C@H](CCN)NC(=O)[C@H](CC(C)C)NC(=O)[C@@H](CC(C)C)NC(=O)[C@H](CCN)NC1=O)[C@@H](C)O` (X2-[Dab]T[Dab][Dab][Dab][dL]L[Dab][Dab]T; lactam 4-C), the “ratio activity, negative = MMP loss” value is reported as -14.6%.
In the case of `CCCCCCCCCCCC(=O)OC[C@@H](O)C1OC[C@H](O)[C@H]1O` (some centres undefined), the “ratio activity, negative = MMP loss” value is reported as 8.62%.
In the case of `CCOc1ccc(N=Nc2ccc(N)cc2N)cc1`, the Potency is reported as 1.68 µM (active).
For `FCOC(C(F)(F)F)C(F)(F)F`, the “ratio activity, negative = MMP loss” value was -12%.
With `CCNC(=O)[C@@H]1CCCN1C(=O)[C@H](CCCN=C(N)N)NC(=O)[C@H](CC(C)C)NC(=O)[C@@H](Cc1c[nH]c2ccccc12)NC(=O)[C@H](Cc1ccc(O)cc1)NC(=O)[C@H](CO)NC(=O)[C@H](Cc1c[nH]c2ccccc12)NC(=O)[C@H](Cc1cnc[nH]1)NC(=O)[C@@H]1CCC(=O)N1` the Potency was 27.8 µM (active).
In the case of `C[N@+]12CCCC[C@@H]1CCC(=C(c1cccs1)c1cccs1)C2`, the “ratio activity, negative = MMP loss” value is reported as 16.3%.
In the case of `O=C(OC[C@H]1O[C@](O)(COC(=O)c2cccnc2)[C@@H](OC(=O)c2cccnc2)[C@@H]1OC(=O)c1cccnc1)c1cccnc1`, the “ratio activity, negative = MMP loss” value is reported as 12.5%.
With `COC(=O)CCC[N+](C)(C)C` the “ratio activity, negative = MMP loss” value was -8.18%.
In the case of `CCCCCCCCCCCCCCCC(=O)OCC(COC(=O)CCCCCCCCCCCCCCC)OC(=O)CCCCCCCCCCCCCCC`, the “ratio activity, negative = MMP loss” value is reported as 7.35%.
